# PubChem BioAssay AID1159580 (chemical genetic matrix, 2015)
# Where “and” joins values, the source holds several entries; their conditions need not be identical. Equal values may be shown once. About 2,000 (36%) of roughly 5,500 compounds were called active. Another 18% or so got no clear call; they are omitted. The list shows a part of the results. Unmarked numbers belong to inactive results. No stated cut-off is given here; in the data, active means normalized growth mostly below about 0.91 (no sharp cut-off); inconclusive means no clear call, values can overlap the other calls; inactive means mostly above about 0.92.
# Experiment: chemical genetic growth profiling, strain panel (AID 1159580);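 further: tested at 20 µM; growth read once vehicle control cultures reached saturation at 30 °C; 1 = growth at the plate median or of vehicle wells; lower values mean less growth of the strain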
# Details: S. cerevisiae deletion strains, growth OD
compound,measurement,setting,value
OCCN1CCN(CCCN2c3ccccc3Sc3ccc(Cl)cc32)CC1,normalized growth,"locus YAL013W, strain DEP1, hits give low values",1.02 and 1.01
same,normalized growth,"locus YAL021C, strain ccr4, hits give low values",1
same,normalized growth,"locus YAL026C, strain drs2, hits give low values",0.674 (active)
same,normalized growth,"locus YAL030W, strain snc1, hits give low values",1.01
same,normalized growth,"locus YAL040C, strain CLN3, hits give low values",0.984
same,normalized growth,"locus YBL061C, strain skt5, hits give low values",0.996
same,normalized growth,"locus YBR009C, strain hhf1, hits give low values",0.998
same,normalized growth,"locus YBR021W, strain FUR4, hits give low values",0.988
same,normalized growth,"locus YBR023C, strain chs3, hits give low values",0.996
same,normalized growth,"locus YBR171W, strain sec66, hits give low values",1.01
same,normalized growth,"locus YBR229C, strain ROT2, hits give low values",1.01
same,normalized growth,"locus YBR231C, strain swc5, hits give low values",1
same,normalized growth,"locus YBR279W, strain paf1, hits give low values",0.998
same,normalized growth,"locus YCL011C, strain gbp2, hits give low values",0.997
same,normalized growth,"locus YCL016C, strain dcc1, hits give low values",0.994
same,normalized growth,"locus YCL029C, strain bik1, hits give low values",0.984
same,normalized growth,"locus YCL061C, strain MRC1 (second series), hits give low values",1.01
same,normalized growth,"locus YCL061C, strain MRC1, hits give low values",1
same,normalized growth,"locus YCL069W, strain vba3, hits give low values",1.01
same,normalized growth,"locus YCR088W, strain abp1, hits give low values",1.01
same,normalized growth,"locus YDL005C, strain med2, hits give low values",1.01
same,normalized growth,"locus YDL035C, strain GPR1, hits give low values",0.996
same,normalized growth,"locus YDL040C, strain nat1, hits give low values",1
same,normalized growth,"locus YDL074C, strain BRE1, hits give low values",0.955
same,normalized growth,"locus YDL101C, strain DUN1, hits give low values",1.01
same,normalized growth,"locus YDL134C, strain PPH21, hits give low values",1.02
same,normalized growth,"locus YDL185W, strain tfp1, hits give low values",0.996
same,normalized growth,"locus YDL192W, strain arf1, hits give low values",1.01
same,normalized growth,"locus YDR001C, strain nth1, hits give low values",1
same,normalized growth,"locus YDR069C, strain doa4, hits give low values",0.987
same,normalized growth,"locus YDR101C, strain arx1, hits give low values",0.959
same,normalized growth,"locus YDR137W, strain rgp1, hits give low values",1.33 [resistant] (active)
same,normalized growth,"locus YDR150W, strain NUM1, hits give low values",1.03
same,normalized growth,"locus YDR159W, strain sac3, hits give low values",1.01
same,normalized growth,"locus YDR162C, strain NBP2, hits give low values",1
same,normalized growth,"locus YDR195W, strain ref2",1.12
same,normalized growth,"locus YDR297W, strain sur2, hits give low values",0.997
same,normalized growth,"locus YDR318W, strain mcm21, hits give low values",0.966
same,normalized growth,"locus YDR334W, strain swr1, hits give low values",1
same,normalized growth,"locus YDR335W, strain msn5, hits give low values",1
same,normalized growth,"locus YDR363W, strain ESC2, hits give low values",0.995
same,normalized growth,"locus YDR388W, hits give low values",0.979
same,normalized growth,"locus YDR392W, strain spt3, hits give low values",0.998
same,normalized growth,"locus YDR502C, strain sam2, hits give low values",0.96
same,normalized growth,"locus YEL003W, strain gim4, hits give low values",0.988
same,normalized growth,"locus YEL037C, strain rad23, hits give low values",1
same,normalized growth,"locus YEL061C, strain CIN8 (second series), hits give low values",1
same,normalized growth,"locus YEL061C, strain CIN8, hits give low values",1.01
same,normalized growth,"locus YER002W, strain NOP16, hits give low values",1.04
same,normalized growth,"locus YER015W, strain faa2, hits give low values",1
same,normalized growth,"locus YER016W, strain bim1, hits give low values",1
same,normalized growth,"locus YER110C, hits give low values",0.998
same,normalized growth,"locus YER111C, strain swi4, hits give low values",1
same,normalized growth,"locus YER155C, strain BEM2 (second series), hits give low values",0.971
same,normalized growth,"locus YER155C, strain BEM2, hits give low values",1.03
same,normalized growth,"locus YER167W, strain BCK2, hits give low values",1.01
same,normalized growth,"locus YFR010W, strain ubp6, hits give low values",0.976
same,normalized growth,"locus YGL078C, strain dbp3, hits give low values",0.994
same,normalized growth,"locus YGL086W, strain mad1, hits give low values",0.993
same,normalized growth,"locus YGL167C, strain pmr1, hits give low values",0.989
same,normalized growth,"locus YGL173C, strain kem1, hits give low values",0.972
same,normalized growth,"locus YGL227W, strain vid30, hits give low values",1.01
same,normalized growth,"locus YGL240W, strain doc1, hits give low values",1.04
same,normalized growth,"locus YGL248W, strain PDE1, hits give low values",1.02
same,normalized growth,"locus YGL253W, strain hxk2, hits give low values",0.997
same,normalized growth,"locus YGR078C, strain PAC10, hits give low values",0.997 and 0.999
same,normalized growth,"locus YGR135W, strain pre9, hits give low values",0.958
same,normalized growth,"locus YGR229C, strain SMI1, hits give low values",0.958
same,normalized growth,"locus YGR252W, strain gcn5, hits give low values",0.931
same,normalized growth,"locus YHR013C, strain ard1, hits give low values",0.995
same,normalized growth,"locus YHR027C, strain rpn1, hits give low values",0.988
same,normalized growth,"locus YHR030C, strain SLT2, hits give low values",1.02 and 0.987
same,normalized growth,"locus YHR079C, strain IRE1 (second series), hits give low values",0.984
same,normalized growth,"locus YHR079C, strain IRE1, hits give low values",0.993
same,normalized growth,"locus YHR094C, strain hxt1, hits give low values",0.992
same,normalized growth,"locus YHR129C, strain ARP1, hits give low values",1.01
same,normalized growth,"locus YHR142W, strain chs7, hits give low values",1.01
same,normalized growth,"locus YHR200W, strain rpn10, hits give low values",0.986
same,normalized growth,"locus YIL066C, strain RNR3, hits give low values",0.998
same,normalized growth,"locus YIL073C, strain SPO22, hits give low values",1.01
same,normalized growth,"locus YIL125W, strain kgd1, hits give low values",0.991
same,normalized growth,"locus YIR030C, strain dcg1, hits give low values",0.997
same,normalized growth,"locus YJL092W, strain hpr5, hits give low values",1
same,normalized growth,"locus YJL095W, strain BCK1 (second series), hits give low values",1
same,normalized growth,"locus YJL095W, strain BCK1, hits give low values",0.977 and 0.981
same,normalized growth,"locus YJL115W, strain asf1, hits give low values",1
same,normalized growth,"locus YJL129C, strain trk1, hits give low values",1.01
same,normalized growth,"locus YJL134W, strain LCB3, hits give low values",1.01
same,normalized growth,"locus YJL154C, strain vps35, hits give low values",1.01
same,normalized growth,"locus YJL164C, strain tpk1, hits give low values",0.988
same,normalized growth,"locus YJL166W, strain qcr8, hits give low values",1.01
same,normalized growth,"locus YJL168C, strain set2, hits give low values",0.991
same,normalized growth,"locus YJL187C, strain SWE1 (second series), hits give low values",1
same,normalized growth,"locus YJL187C, strain SWE1, hits give low values",1
same,normalized growth,"locus YJR043C, strain POL32, hits give low values",1.02
same,normalized growth,"locus YJR066W, strain TOR1, hits give low values",0.954
